Source: PubChem BioAssay (National Center for Advancing Translational Sciences (NCATS))
Compounds with a hit are over-represented: about 3% of the library has one in this group of screens.
KDM5B inh: blocks human KDM5B histone demethylase activity | actives 2.6% (n = 220,000) | Q9UGL1 | Potency, µM (titrated, usually from 57.7 µM), actives largely listed as inhibitors | KDM5B demethylase, FDH-coupled NADH fluorescence (FDH is formaldehyde dehydrogenase); note: potency is the fitted concentration of half-maximal effect; 0% is about no effect; nearly all actives have a fitted effect of over 70% in size
Target sequence (Q9UGL1 whole entry, looked up): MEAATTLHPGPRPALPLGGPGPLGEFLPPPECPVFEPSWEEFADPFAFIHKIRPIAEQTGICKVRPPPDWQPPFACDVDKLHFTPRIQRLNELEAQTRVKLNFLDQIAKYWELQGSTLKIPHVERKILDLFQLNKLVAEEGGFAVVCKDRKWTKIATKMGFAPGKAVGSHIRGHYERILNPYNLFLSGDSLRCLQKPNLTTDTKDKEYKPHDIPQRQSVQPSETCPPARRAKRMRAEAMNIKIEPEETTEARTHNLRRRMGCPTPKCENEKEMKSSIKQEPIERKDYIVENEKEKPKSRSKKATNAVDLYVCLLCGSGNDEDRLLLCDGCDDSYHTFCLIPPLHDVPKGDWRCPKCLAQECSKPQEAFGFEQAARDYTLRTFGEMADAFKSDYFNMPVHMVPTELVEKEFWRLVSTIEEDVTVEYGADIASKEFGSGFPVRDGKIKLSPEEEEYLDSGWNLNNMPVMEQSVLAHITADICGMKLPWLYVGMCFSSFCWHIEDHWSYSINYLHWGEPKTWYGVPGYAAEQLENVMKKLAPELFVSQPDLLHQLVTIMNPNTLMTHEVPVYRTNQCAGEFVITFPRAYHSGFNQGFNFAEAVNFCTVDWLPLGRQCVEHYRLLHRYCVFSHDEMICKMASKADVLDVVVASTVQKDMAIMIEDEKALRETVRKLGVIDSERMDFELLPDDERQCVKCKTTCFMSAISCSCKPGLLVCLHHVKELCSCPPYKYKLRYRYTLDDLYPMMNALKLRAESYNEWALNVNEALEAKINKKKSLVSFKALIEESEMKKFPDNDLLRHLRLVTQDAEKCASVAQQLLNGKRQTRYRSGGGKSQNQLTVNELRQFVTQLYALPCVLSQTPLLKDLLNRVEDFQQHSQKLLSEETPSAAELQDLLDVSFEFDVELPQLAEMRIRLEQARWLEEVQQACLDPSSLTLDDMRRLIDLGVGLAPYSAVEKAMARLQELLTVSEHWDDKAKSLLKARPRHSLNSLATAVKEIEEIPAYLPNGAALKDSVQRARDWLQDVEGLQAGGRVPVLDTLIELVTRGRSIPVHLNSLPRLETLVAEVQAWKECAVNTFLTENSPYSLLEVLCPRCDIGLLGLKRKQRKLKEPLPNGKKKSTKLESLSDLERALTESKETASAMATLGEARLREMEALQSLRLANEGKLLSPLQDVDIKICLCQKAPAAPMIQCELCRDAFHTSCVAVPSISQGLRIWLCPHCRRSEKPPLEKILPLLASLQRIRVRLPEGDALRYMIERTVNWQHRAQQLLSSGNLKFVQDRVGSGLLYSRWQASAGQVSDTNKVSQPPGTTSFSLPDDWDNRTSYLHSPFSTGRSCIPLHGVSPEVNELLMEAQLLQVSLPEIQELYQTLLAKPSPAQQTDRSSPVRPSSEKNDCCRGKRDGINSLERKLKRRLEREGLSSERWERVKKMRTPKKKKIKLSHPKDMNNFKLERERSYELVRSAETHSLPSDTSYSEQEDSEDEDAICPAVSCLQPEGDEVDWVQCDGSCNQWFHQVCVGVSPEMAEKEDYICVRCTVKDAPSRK
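Measured: NADH fluorescence change, 30 min, RT. System: KDM5BΔAP 200 nM final, H3K4me3 peptide, α-KG, Fe(II), ascorbate, NAD⁺ plus FDH, pH 7.5 HEPES. Compounds: titrated, 10 min pre-incubation with enzyme.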
IP6K1 inhibitor: blocks human inositol hexakisphosphate kinase 1; activity change, % (series mostly up to about 58 µM); AID 1645851; actives 0.81% (n = 140,000); IP6K1 kinase, ADP-Glo luminescence, 2 h; stronger effect = lower value; Q92551; in the data active = activity change below about -25%; note: % is set by controls: 0 for no effect and ±100 for the full control effect
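ADP-Glo luminescence measures ADP made by human IP6K1 during a 2 h RT reaction with ATP/IP6 (mix at 1.3 mM/130 uM); top library doses 57.5 and 19.1 uM final.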
SNCA viab count: reduces viability of HEK-293 SNCA reporter cells; AID 1671193; Potency, µM (series often up to 57.1 µM), without a hit: at the highest dose activity change, negative = cytotoxicity, hits mostly cytotoxic; HEK-293-SNCA-luc viability, GF-AFC fluorescence, 24 h; actives 0.12% (n = 150,000);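 note: potency is the fitted concentration of half-maximal effect; 0% = DMSO-treated cells and -100% = medium-only wells without cells; nearly all actives have a fitted effect of over 30% in size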
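Cytotoxicity counterscreen: after 24 h compound treatment of genome-edited SNCA-luciferase HEK-293 cells, live-cell protease substrate GF-AFC read by fluorescence after 30 min; activity scaled between DMSO (0%) and medium-only (-100%), curves Hill-fitted.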
SNCA expr inhib: reduces expression of the alpha-synuclein gene; HEK-293 SNCA-luciferase knock-in, luminescence, 24 h; AID 1671194; Potency, µM (series often up to 57.2 µM), for the others: at the highest dose activity change, negative = inhibition, most hits filed as inhibitors; actives 0.17% (n = 140,000);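 note: potency is the fitted concentration of half-maximal effect; plate controls were DMSO cells for no effect and cell-free wells for full effect; nearly all actives have a fitted effect of over 45% in size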
* marks the source's active call; other numbers are inactive results; i = inactive; ? = inconclusive; . = no result shown; [ ] = remark or other dose. Unless noted, calls come from the whole dose curve; as a rule, active = well fitted curve in the direction sought with a large enough effect; inconclusive = small, poorly fitted or top-dose-only effect, or another doubt; inactive = no such curve, though single readings can be large; an effect the other way counts as inactive or inconclusive.

SMILES	KDM5B inh	IP6K1 inhibitor	SNCA viab count	SNCA expr inhib
O=C(c1ccccc1)N1C[C@@H]2C[C@H](C1)c1ccc(-c3cccc(C(F)(F)F)c3)c(=O)n1C2	25µM*	10	0%	-5%
c1ccc(O[C@H]2CNC3Cc4c([nH]c5ccccc45)C2C3)nc1 (some centres undefined)	.	27	.	.
COc1cc2c(cc1OCc1ccncc1)NC(=O)C21CCN(Cc2ccccc2O)CC1	i	-7	0%	1%
CCCN(CCC)[C@@H]1CCc2ccc3[nH]c(C#N)cc3c2C1	.	-9	-31%	.
N#Cc1cccc(-c2ccc3n(c2=O)C[C@H]2C[C@@H]3CN(C(=O)CSCC(=O)O)C2)c1	35µM*	-11	5%[87.6 µM]	-9%[87.6 µM]
O=C(O)CCC(=O)N1C[C@@H]2C[C@H](C1)c1ccc(-c3ccc(Cl)cc3)c(=O)n1C2	35µM*	-1	0%[87.6 µM]	?
Cc1ccccc1-c1ccc2n(c1=O)C[C@H]1C[C@@H]2CN(C(=O)NC2CCCCC2)C1	35µM*	18	-18%[87.6 µM]	0%[87.6 µM]
CC[C@H]1CN2CC[C@H]1C[C@@H]2CNC(=O)Nc1ccc(Oc2ccccc2)cc1	?	-3	-26%[87.6 µM]	?
O=c1ccc(-c2cccs2)c2n1C[C@H]1C[C@@H]2CN(S(=O)(=O)c2cccs2)C1	32µM*	3	5%[87.6 µM]	32%[87.6 µM]
COc1cc2c(cc1OC1CCCC1)NC(=O)C21CCN(c2ncc(C(C)C)cn2)CC1	35µM*	-23	-6%[87.6 µM]	?
O=C1NC2(CCN(Cc3ccccn3)C2)OCc2ccccc21 (centres undefined)	40µM*	14	-1%[87.6 µM]	-7%[87.6 µM]
Cc1ccccc1-c1ccc2n(c1=O)C[C@H]1C[C@@H]2CN(Cc2cccs2)C1	32µM*	0	2%[87.6 µM]	-26%[87.6 µM]
CC(=O)O[C@H]1CN2CCC1CC2	.	-11	?	.
O=C(c1ccc(F)cc1)N1C[C@@H]2C[C@H](C1)c1ccc(C3CCCCC3)c(=O)n1C2	32µM*	10	-8%[87.6 µM]	-2%[87.6 µM]
CC(=O)N1C[C@@H]2C[C@H](C1)c1ccc(NC(=O)Nc3ccccc3)c(=O)n1C2	28µM*	-6	-3%[87.6 µM]	-21%[87.6 µM]
CCOC(=O)[C@H]1CN(C(=O)C2CCCC2)[C@]2(C)C(=O)N(CC3CC3)c3ccccc3[C@H]12	.	6	-6%[23.9 µM]	-7%[25.6 µM]
COc1cc2c(cc1OCc1ccccc1)NC(=O)C21CCN(c2nc(C)cnc2C)CC1	28µM*	-21	-28%	-27%
O=C(O)COCC(=O)N1C[C@@H]2C[C@H](C1)c1ccc(-c3cccc(C(F)(F)F)c3)c(=O)n1C2	32µM*	4	-1%	-4%
CC[C@@H](C)[C@H]1C(=O)O[C@H](C(C)C)C(=O)N(C)[C@@H]([C@@H](C)CC)C(=O)O[C@H](C(C)C)C(=O)N(C)[C@@H]([C@H](C)CC)C(=O)O[C@H](C(C)C)C(=O)N1C	.	3	?	.
Cc1sc2c(c1C)C(c1ccc(Cl)cc1)=N[C@@H](CC(N)=O)c1nnc(C)n1-2	.	6	?	.
COc1ccc(-c2cnc3[nH]cc(CC(=O)N4CCN(C)CC4)c3c2)cc1OC	?	-10	6%[87.6 µM]	7%[87.6 µM]
CSCC(=O)N1C[C@@H]2C[C@H](C1)c1c(-c3ccc(NC(C)=O)cc3)ccc(=O)n1C2	28µM*	2	4%[87.6 µM]	-24%[87.6 µM]
COCC1CN(C2CCC2)CC12CCN(Cc1cccnc1)CC2 (centres undefined)	28µM*	7	-2%	-13%
COc1cc2c(cc1OCc1ccccc1)N(C(=O)c1cc3ccccc3[nH]1)CC21CCN(C)CC1	?	-9	?	?
O=C(Cc1ccccn1)N1CCN(Cc2ccccc2-c2ccccc2F)CC1	.	13	4%[12.5 µM]	-16%
SMILES	KDM5B inh	IP6K1 inhibitor	SNCA viab count	SNCA expr inhib
CC(=O)O[C@H]1C[C@@H](C)O[C@H]2O[C@@H]3CC4CC[C@@H]5C(CC[C@]6(C)[C@@H](C7=CC(=O)OC7)CC[C@]56O)[C@@]4(C=O)C[C@H]3O[C@]21O (some centres undefined)	.	8	?	.
CN(C)Cc1ccccc1-c1ccc2n(c1=O)C[C@H]1C[C@@H]2CN(C(=O)c2ccco2)C1	32µM*	1	5%[87.6 µM]	-11%[87.6 µM]
COCc1nnc2n1CCC(NC(=O)c1nn(C)c3ccccc13)CC2 (centres undefined)	28µM*	-5	23%	37%
COc1ccc([C@@H]2CN(c3nccc(C)n3)[C@@H]3C4CCN(CC4)[C@@H]32)cc1	14µM*	17	-10%	?
Cc1ccccc1-c1ccc2n(c1=O)C[C@H]1C[C@@H]2CN(C(=O)CCC(=O)O)C1	?	21	-3%[87.6 µM]	1%[87.6 µM]
C/C=C(\C)C(=O)OC1CC2C(C)(C)OC(=O)CC(OC(C)=O)C2(C)C2CC(OC(=O)C(C)C)C3(C)C(c4ccoc4)CC4OC43C12C (centres undefined)	.	18	-11%[23.9 µM]	.
COc1ccc([C@@H]2CN(S(=O)(=O)N3CCCC3)[C@@H]3C4CCN(CC4)[C@@H]32)cc1	i	13	-7%	-7%
CCOC(=O)[C@H]1CN([S+](=O)([O-])c2cccs2)[C@]2(C)C(=O)N(CC3CC3)c3ccccc3[C@H]12	.	5	?	?
Cc1ccc2c(n1)N(C)[C@H](CO)CCN(C1COC1)C2	32µM*	-5	5%[87.6 µM]	-1%[87.6 µM]
O=c1ccc(-c2cccs2)c2n1C[C@H]1C[C@@H]2CN(S(=O)(=O)c2cccc(C(F)(F)F)c2)C1	i	25	4%	24%
Cc1ccccc1-c1ccc2n(c1=O)C[C@H]1C[C@@H]2CN(C(=O)Nc2cccc(F)c2)C1	?	-1	-6%[87.6 µM]	40%[87.6 µM]
CCOC(=O)[C@H]1CN(C(=O)c2cccs2)[C@]2(C)C(=O)N(CC3CC3)c3ccccc3[C@H]12	.	16	-6%[23.9 µM]	-11%[25.6 µM]
O=C(c1cccs1)N1C[C@@H]2C[C@H](C1)c1ccc(C3CCCCC3)c(=O)n1C2	i	4	-3%[87.6 µM]	6%[87.6 µM]
COc1ccsc1CNCC[C@@]1(c2ccccn2)CCOC2(CCCC2)C1	.	-9	4%	.
Cc1noc(-c2ccc(N3CC4CC(C3)c3cccc(=O)n3C4)nc2)n1 (centres undefined)	22µM*	1	-7%	5%
NC1=NC(=O)N2CC12 (centres undefined)	.	.	-15%	9.6µM*
O=C1CO[C@H]2CN(Cc3ccccn3)C[C@H]2N1Cc1ccccn1	?	4	-17%[87.6 µM]	12%[87.6 µM]
O=C(O)COCC(=O)N1C[C@@H]2C[C@H](C1)c1ccc(-c3cc4ccccc4s3)c(=O)n1C2	?	48	5%	50%
CCOC(=O)[C@H]1CN(C(=O)COc2ccccc2)[C@]2(C)C(=O)N(CC3CC3)c3ccccc3[C@H]12	.	-20	-25%[23.9 µM]	5%[25.6 µM]
COc1cc2c(cc1Oc1cccc(N(C)C)c1)NC(=O)C21CCN(c2ncccn2)CC1	?	-9	-16%	-11%
